Laboratory results as given in PubChem BioAssay AID687001 (Broad Institute, 2013).
Entries with a potency or affinity are not part of this list. Active and inactive are the calls of the source.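 The calls were made as follows: active = signal-lowering compounds whose fitted half-maximal concentration is at or below twice the top tested dose in every run; inconclusive = runs disagree, flat 30 to 70% inhibition, or poor curve fit; inactive = the rest.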

biological target: Protein S100-A4 (Homo sapiens) (UniProt P26447); assay: S100A4-myosin IIA binding inhibitor potency, dose response, biochemical, fluorescence polarization, cherry-picked hits (AID 687001); conditions: FP, S100A4/TAMRA-myosin IIA peptide binding; series mostly up to 11 µM
Sequence (P26447 whole entry, looked up): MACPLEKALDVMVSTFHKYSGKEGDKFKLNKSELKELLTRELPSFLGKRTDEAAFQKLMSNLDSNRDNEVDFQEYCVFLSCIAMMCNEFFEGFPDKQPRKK

How did the outcome turn out when CCN1CCN(CCNC(=O)c2cc(Cl)c(NC(=O)C3=C(C)OCCS3)cc2OC)CC1 was run?
The outcome was “inactive”.

For Cc1ccc(S(=O)(=O)N(C)C[C@@H]2Oc3c(NC(=O)C4CCCCC4)cccc3C(=O)N([C@H](C)CO)C[C@@H]2C)cc1, which outcome is on record?
The outcome was “inactive”.

Which outcome does the source give for CCCC(=O)Nc1ccc2c(c1)OC[C@@H](C)N(C(=O)c1cnccn1)C[C@@H](C)[C@H](OC)CN(C)C2=O here?
The outcome was “inactive”.

Which outcome does the source give for CC(C)C[C@H]1CN(CCCC[C@@H]2CNC(=O)C(=O)N2Cc2ccccc2)C(=O)C(=O)N1Cc1ccccc1 here?
Its outcome is “inactive”.

Which outcome does the source give for COc1ccc(-c2cc(C(=O)NCc3ccco3)c3ccccc3n2)c(OC)c1 here?
Its outcome is “inactive”.

With CCCCCC(=O)Nc1cc(S(=O)(=O)N2CCOCC2)ccc1N1CCCCC1 as the molecule, how does the outcome read?
The outcome was “inactive”.

How did the outcome turn out when CC(C)CC1C(=O)N(Cc2cn(CC3CCCCC3)nn2)CCS(=O)(=O)N1Cc1ccc(-c2ccc(Cl)cc2)cc1 (stereo not given) was run?
The outcome was “inactive”.

How did the outcome turn out when O=C(Nc1cc(Cl)ccc1O)C1CC(c2c(F)cccc2Cl)=NO1 (stereo not given) was run?
The outcome was “inactive”.

How did the outcome turn out when Cc1cc(NC(=O)CCC(=O)N(Cc2ccco2)C2(C(=O)NC3CCCC3)CCC(C)CC2)no1 (stereo not given) was run?
The outcome was “inactive”.

For COc1ccc(S(=O)(=O)N(C)C[C@H]2Oc3ncc(-c4ccncc4)cc3C(=O)N([C@@H](C)CO)C[C@H]2C)cc1, which outcome is on record?
Its outcome is “inactive”.

How did the outcome turn out when CCOc1ccc(NC(=O)CN(C)C(=O)c2cccc3ccccc23)cc1OCC was run?
The outcome was “inactive”.

For CN(C)C(=O)[C@H]1[C@H](CO)[C@H]2Cn3c(cccc3=O)[C@@H]1N2C(=O)c1ccccc1, which outcome is on record?
Its outcome is “inactive”.

With O=C(C[C@H]1CC[C@@H]2[C@H](COC[C@@H](O)CN2C(=O)Nc2ccc(F)cc2)O1)NCCc1ccccc1 as the molecule, how does the outcome read?
Its outcome is “inactive”.

COCC#Cc1cnc2c(c1)C(=O)N([C@H](C)CO)C[C@H](C)[C@H](CN(C)C(=O)C1CCC1)O2 was tested. Which outcome did it give?
Its outcome is “inactive”.

How did the outcome turn out when CCN(CC)C(=O)Oc1ccc2c(c1)O/C(=C\c1ccco1)C2=O was run?
Its outcome is “inactive”.

For Cc1[nH]c(C)c(S(=O)(=O)N2CCN(c3ccccc3F)CC2)c1C(=O)N1CCCCC1, which outcome is on record?
The outcome was “inactive”.

Cc1ccc(C(=O)N2CCN(c3ccc4c(c3)C3CC4CCN3C(=O)OCc3ccccc3)CC2)cc1 (stereo not given) was tested. Which outcome did it give?
Its outcome is “inactive”.

With CCc1ccc(C(=O)NNC(=O)c2c(CC)noc2C)cc1 as the molecule, how does the outcome read?
Its outcome is “inactive”.

COc1cccc(NC(=O)N(C)C[C@H]2Oc3cc(C#CC4(O)CCCC4)ccc3S(=O)(=O)N([C@H](C)CO)C[C@H]2C)c1 was tested. Which outcome did it give?
The outcome was “inactive”.

For C[C@@H]1CN([C@H](C)CO)S(=O)(=O)c2ccc(C3=CCCCC3)cc2O[C@@H]1CN(C)Cc1ccccc1, which outcome is on record?
The outcome was “inactive”.

Which outcome does the source give for COc1ccccc1CCNC(=O)C(=O)NCCC1CCCCN1S(=O)(=O)c1ccccc1 (stereo not given) here?
The outcome was “inactive”.

For Cc1onc(-c2ccccc2Cl)c1C(=O)N1CCCC1, which outcome is on record?
Its outcome is “inactive”.

Which outcome does the source give for COC(=O)c1ccc(Oc2nc(SC)nc(N(C)C)n2)cc1 here?
The outcome was “inactive”.

How did the outcome turn out when NC1=NC(=O)C(CC(=O)c2ccc(Cl)cc2)S1 (stereo not given) was run?
The outcome was “inactive”.

With COc1cccc(CN2CC3(CN(C)C3)c3c([nH]c4cc(OC)ccc34)[C@@H]2CO)c1 as the molecule, how does the outcome read?
Its outcome is “inactive”.
